PubChem BioAssay AID1159580 (chemical genetic matrix, 2015)
Among all 5,500 compounds or so, about 2,000 (36%) were called active. Not shown: some 18% with an inconclusive outcome. Rule as the data show it: active = normalized growth mostly below about 0.91 (no sharp cut-off); inconclusive = no clear call, values can overlap the other calls; inactive = mostly above about 0.92. Some of the results follow.

Assay: chemical genetic growth profiling, strain panel (AID 1159580);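 also: tested at 20 µM; growth read once vehicle control cultures reached saturation at 30 °C; 1 = growth at the plate median or of vehicle wells; lower values mean less growth of the strain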
Details: growth OD
[1] = S. cerevisiae deletion strains, locus YAL013W, strain DEP1, stronger effect = lower value
[2] = S. cerevisiae deletion strains, locus YBR229C, strain ROT2, stronger effect = lower value
[3] = S. cerevisiae deletion strains, locus YDL101C, strain DUN1, stronger effect = lower value
[4] = S. cerevisiae deletion strains, locus YDR150W, strain NUM1, stronger effect = lower value
[5] = S. cerevisiae deletion strains, locus YEL061C, strain CIN8, stronger effect = lower value
[6] = S. cerevisiae deletion strains, locus YGR078C, strain PAC10, stronger effect = lower value
[7] = S. cerevisiae deletion strains, locus YHR030C, strain SLT2, stronger effect = lower value
[8] = S. cerevisiae deletion strains, locus YHR087W, strain rtc3, stronger effect = lower value
[9] = S. cerevisiae deletion strains, locus YJR043C, strain POL32, stronger effect = lower value
[10] = S. cerevisiae deletion strains, locus YJR075W, strain HOC1, stronger effect = lower value
[11] = S. cerevisiae deletion strains, locus YKL190W, strain CNB1, stronger effect = lower value
[12] = S. cerevisiae deletion strains, locus YLR039C, strain RIC1, stronger effect = lower value
[13] = S. cerevisiae deletion strains, locus YLR058C, strain SHM2 (second series), stronger effect = lower value
[14] = S. cerevisiae deletion strains, locus YLR085C, strain ARP6, stronger effect = lower value
[15] = S. cerevisiae deletion strains, locus YLR262C, strain YPT6, stronger effect = lower value
[16] = S. cerevisiae deletion strains, locus YML094W, strain GIM5, stronger effect = lower value
[17] = S. cerevisiae deletion strains, locus YMR219W, strain ESC1, stronger effect = lower value
[18] = S. cerevisiae deletion strains, locus YMR263W, strain SAP30, stronger effect = lower value
[19] = S. cerevisiae deletion strains, locus YNL153C, strain GIM3, stronger effect = lower value
[20] = S. cerevisiae deletion strains, locus YNL298W, strain CLA4 (second series), stronger effect = lower value
[21] = S. cerevisiae deletion strains, locus YNL322C, strain KRE1, stronger effect = lower value
[22] = S. cerevisiae deletion strains, locus YNR030W, strain Alg12, stronger effect = lower value
[23] = S. cerevisiae deletion strains, locus YPL055C, strain LGE1, stronger effect = lower value
[24] = S. cerevisiae deletion strains, locus YPR135W, strain CTF4, stronger effect = lower value
[25] = S. cerevisiae strains, strain wild type, stronger effect = lower value

Measured: normalized growth

NC(N)=NC(N)=Nc1ccccc1C(F)(F)F
inactive: [1] 0.987 | [2] 0.982 | S. cerevisiae deletion strains, locus YCL061C, strain MRC1, stronger effect = lower value 1.01 | [3] 0.969 | [4] 0.895 | [5] 0.993 | [6] 0.979 | [7] 0.935 | [8] 0.966 | [9] 0.998 | [10] 1.01 | [11] 0.997 | [12] 0.989 | [13] 0.982 | [14] 1.01 | [15] 0.997 | [16] 0.923 | [17] 0.987 | [18] 1.06 | S. cerevisiae deletion strains, locus YNL128W, strain TEP1, stronger effect = lower value 0.984 | [19] 1.02 | [20] 0.938 | [21] 0.993 | [22] 0.983 | [23] 0.962 | [24] 0.922 | [25] 0.986

CCOC(=O)c1sc2sc(C(=O)c3ccc(Cl)cc3)c(C)c2c1C
inactive: [1] 1 | [2] 1.03 | [3] 1 | S. cerevisiae deletion strains, locus YDL134C, strain PPH21, stronger effect = lower value 1.01 | [4] 0.91 | [5] 1.02 | [6] 1.01 | [7] 1.1 | [8] 1.01 | [9] 0.991 | [10] 1.03 | [11] 1.02 | [12] 1.06 | [13] 1.01 | [14] 1.06 | [15] 1.06 | [16] 1.01 | [17] 1 | [18] 0.937 | S. cerevisiae deletion strains, locus YMR307W, strain GAS1, stronger effect = lower value 1.07 | [19] 1 | [20] 1.05 | [21] 1.01 | [22] 1.03 | [23] 0.904 | S. cerevisiae deletion strains, locus YPL241C, strain CIN2, stronger effect = lower value 1.01 | [24] 1.09 | [25] 1.02

CCOC(=O)c1sc(S(C)=NC(=O)Nc2ccc(Cl)cc2)c2c1CCC=C2 (stereo unspecified)
inactive: S. cerevisiae deletion strains, locus YAR019C, strain CDC15, stronger effect = lower value 0.985 | S. cerevisiae deletion strains, locus YBL105C, strain PKC1, stronger effect = lower value 0.974 | S. cerevisiae deletion strains, locus YBR135W, strain CKS1, stronger effect = lower value 0.974 | S. cerevisiae deletion strains, locus YBR136W, strain MEC1, stronger effect = lower value 0.974 | S. cerevisiae deletion strains, locus YBR160W, strain CDC28, stronger effect = lower value 0.978 | S. cerevisiae deletion strains, locus YDL017W, strain CDC7, stronger effect = lower value 0.979 | S. cerevisiae deletion strains, locus YDL028C, strain MPS1, stronger effect = lower value 0.971 | [3] 0.97 | S. cerevisiae deletion strains, locus YDL108W, strain KIN28, stronger effect = lower value 0.972 | S. cerevisiae deletion strains, locus YDL132W, strain cdc53, stronger effect = lower value 0.965 | S. cerevisiae deletion strains, locus YDL214C, strain PRR2, stronger effect = lower value 0.922 | S. cerevisiae deletion strains, locus YDR052C, strain DBF4, stronger effect = lower value 0.981 | S. cerevisiae deletion strains, locus YDR054C, strain cdc34, stronger effect = lower value 0.974 | S. cerevisiae deletion strains, locus YDR226W, strain ADK1, stronger effect = lower value 0.963 | S. cerevisiae deletion strains, locus YDR477W, strain SNF1, stronger effect = lower value 0.937 | S. cerevisiae deletion strains, locus YER123W, strain YCK3, stronger effect = lower value 0.923 | S. cerevisiae deletion strains, locus YER133W, strain GLC7, stronger effect = lower value 0.945 | S. cerevisiae deletion strains, locus YFL009W, strain cdc4, stronger effect = lower value 0.973 | S. cerevisiae deletion strains, locus YFL029C, strain CAK1, stronger effect = lower value 0.977 | S. cerevisiae deletion strains, locus YFR003C, strain YPI1, stronger effect = lower value 0.976 | S. cerevisiae deletion strains, locus YFR019W, strain FAB1, stronger effect = lower value 0.94 | S. cerevisiae deletion strains, locus YFR028C, strain CDC14, stronger effect = lower value 0.975 | S. cerevisiae deletion strains, locus YGR040W, strain KSS1, stronger effect = lower value 0.922 | S. cerevisiae deletion strains, locus YGR052W, strain FMP48, stronger effect = lower value 0.954 | S. cerevisiae deletion strains, locus YGR092W, strain DBF2, stronger effect = lower value 0.947 | [7] 1.05 | S. cerevisiae deletion strains, locus YHR079C, strain IRE1, stronger effect = lower value 1.01 | S. cerevisiae deletion strains, locus YHR082C, strain KSP1, stronger effect = lower value 1.02 | S. cerevisiae deletion strains, locus YHR205W, strain SCH9, stronger effect = lower value 0.959 | S. cerevisiae deletion strains, locus YIL147C, strain SLN1, stronger effect = lower value 0.968 | S. cerevisiae deletion strains, locus YJL095W, strain BCK1, stronger effect = lower value 0.963 | S. cerevisiae deletion strains, locus YJL128C, strain PBS2, stronger effect = lower value 0.94 | S. cerevisiae deletion strains, locus YJL157C, strain FAR1, stronger effect = lower value 0.941 | S. cerevisiae deletion strains, locus YJR016C, strain ILV3, stronger effect = lower value 0.976 | S. cerevisiae deletion strains, locus YJR066W, strain TOR1 (second series), stronger effect = lower value 0.923 | S. cerevisiae deletion strains, locus YJR066W, strain TOR1, stronger effect = lower value 1.02 | S. cerevisiae deletion strains, locus YKL048C, strain ELM1, stronger effect = lower value 0.96 | S. cerevisiae deletion strains, locus YKL067W, strain YNK1, stronger effect = lower value 0.938 | S. cerevisiae deletion strains, locus YKL101W, strain HSL1, stronger effect = lower value 0.902 | S. cerevisiae deletion strains, locus YKL193C, strain SDS22, stronger effect = lower value 0.974 | S. cerevisiae deletion strains, locus YKL203C, strain TOR2, stronger effect = lower value 1.02 | S. cerevisiae deletion strains, locus YLR133W, strain CKI1, stronger effect = lower value 0.926 | S. cerevisiae deletion strains, locus YLR403W, strain SFP1, stronger effect = lower value 0.953 | S. cerevisiae deletion strains, locus YML070W, strain DAK1, stronger effect = lower value 0.916 | S. cerevisiae deletion strains, locus YMR001C, strain CDC5, stronger effect = lower value 0.978 | S. cerevisiae deletion strains, locus YMR205C, strain PFK2 (second series), stronger effect = lower value 0.951 | S. cerevisiae deletion strains, locus YMR277W, strain FCP1, stronger effect = lower value 0.974 | S. cerevisiae deletion strains, locus YNL006W, strain LST8, stronger effect = lower value 0.982 | S. cerevisiae deletion strains, locus YNL020C, strain ARK1, stronger effect = lower value 0.93 | S. cerevisiae deletion strains, locus YNL161W, strain CBK1, stronger effect = lower value 0.978 | S. cerevisiae deletion strains, locus YNL183C, strain NPR1, stronger effect = lower value 1 | S. cerevisiae deletion strains, locus YNL207W, strain RIO2, stronger effect = lower value 0.968 | S. cerevisiae deletion strains, locus YNL222W, strain SSU72, stronger effect = lower value 0.975 | S. cerevisiae deletion strains, locus YNL307C, strain MCK1 (second series), stronger effect = lower value 0.951 | S. cerevisiae deletion strains, locus YOL078W, strain AVO1, stronger effect = lower value 0.96 | S. cerevisiae deletion strains, locus YOL136C, strain PFK27, stronger effect = lower value 0.895 | S. cerevisiae deletion strains, locus YOR061W, strain CKA2, stronger effect = lower value 0.945 | S. cerevisiae deletion strains, locus YOR119C, strain RIO1, stronger effect = lower value 0.998 | S. cerevisiae deletion strains, locus YOR231W, strain MKK1, stronger effect = lower value 0.894 | S. cerevisiae deletion strains, locus YOR329C, strain SCD5, stronger effect = lower value 0.976 | S. cerevisiae deletion strains, locus YPL031C, strain PHO85, stronger effect = lower value 0.94 | S. cerevisiae deletion strains, locus YPL153C, strain RAD53, stronger effect = lower value 0.953 | S. cerevisiae deletion strains, locus YPL204W, strain HRR25, stronger effect = lower value 0.9 | S. cerevisiae deletion strains, locus YPL209C, strain IPL1, stronger effect = lower value 0.968 | S. cerevisiae deletion strains, locus YPL256C, strain CLN2, stronger effect = lower value 0.999 | S. cerevisiae deletion strains, locus YPR025C, strain CCL1, stronger effect = lower value 0.981 | S. cerevisiae deletion strains, locus YPR106W, strain ISR1, stronger effect = lower value 0.962 | S. cerevisiae deletion strains, locus YPR111W, strain DBF20, stronger effect = lower value 0.985 | S. cerevisiae deletion strains, strain NNK1, stronger effect = lower value 0.961 | S. cerevisiae deletion strains, strain TSCII, stronger effect = lower value 0.97
active: S. cerevisiae deletion strains, locus YLR113W, strain HOG1, stronger effect = lower value 0.859
